VP16 counter = VP16 counterscreen qHTS for inhibitors of ROR gamma transcriptional activity; Potency, µM (top dose mostly 53.6 µM), most hits filed as inhibitors; 310,000 compounds, 3.5% hits; Drosophila S2 Gal4-VP16 UAS-luciferase, luminescence, 20 h;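 also: Gal4-VP16 expression switched on by copper sulfate through the metallothionein promoter; nearly all actives have a fitted effect of over 50% in size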
IL-1B inflam inh = qHTS for Inhibitors of Inflammasome Signaling: IL-1-beta AlphaLISA Primary Screen | activity change, % at 57.5 µM | THP-1 LPS/ATP IL-1B secretion, AlphaLISA, 16 h; active compounds read low | 360,000 compounds, 4.7% hits; in the data active = activity change below about -50%; inconclusive = mostly about -30% to -49%
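THP-1 cells pretreated 1 hr with compounds (up to 57.5 uM final), then stimulated with LPS (250 ng/mL final) plus ATP (1.25 mM final); secreted IL-1B measured by AlphaLISA after 16 hr, decreased signal indicating inhibition.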
LDHA block = qHTS assay for inhibitors of human lactate dehydrogenase; purified LDHA, NADH/diaphorase-resazurin fluorescence; active compounds read low; activity change, % (values are at about 110 or 230 µM); 480,000 compounds, 0.15% hits; in the data active = activity change below about -30%; inconclusive = mostly about -25% to -30%
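LDH5 2 nM; NADH 0.06 mM, pyruvate 0.2 mM; 200 mM Tris pH 7.4, EDTA, Tween-20; 5 min RT. Detection: diaphorase 0.133 mg/mL + resazurin 37 µM, fluorescence ex540/em590 at 0 and 20 min; normalized to enzyme-free and DMSO wells.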
TDP1 cell CPT = qHTS for Inhibitors of human tyrosyl-DNA phosphodiesterase 1 (TDP1): qHTS in cells in presence of CPT | chicken DT40 Tdp1-/-;hTDP1 cells + 20 nM CPT, ATP luminescence, 48 h | Potency, µM (titrated, usually from 46.2 µM), most hits filed as inhibitors | 420,000 compounds, 12% hits | AID 686979, 2013; also: nearly all actives have a fitted effect of over 55% in size
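Chicken DT40 Tdp1-/- cells complemented with human TDP1, 400 cells/well, exposed to compounds plus 20 nM camptothecin for at least 48 h at 37 C; viability read as ATP content by CellTiter-Glo luminescence.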
RORg inh = qHTS for inhibitors of ROR gamma transcriptional activity; Potency, µM (titrated, usually from 53.6 µM), usual class: inhibitors; AID 2551, 2010; Nuclear receptor ROR-gamma (Mus musculus), P51450; Drosophila S2 Gal4-RORgamma UAS-luciferase reporter, 20 h; 310,000 compounds, 5.4% hits; also: nearly all actives have a fitted effect of over 60% in size
Target sequence (P51450 whole entry, looked up, the tested form may be a part): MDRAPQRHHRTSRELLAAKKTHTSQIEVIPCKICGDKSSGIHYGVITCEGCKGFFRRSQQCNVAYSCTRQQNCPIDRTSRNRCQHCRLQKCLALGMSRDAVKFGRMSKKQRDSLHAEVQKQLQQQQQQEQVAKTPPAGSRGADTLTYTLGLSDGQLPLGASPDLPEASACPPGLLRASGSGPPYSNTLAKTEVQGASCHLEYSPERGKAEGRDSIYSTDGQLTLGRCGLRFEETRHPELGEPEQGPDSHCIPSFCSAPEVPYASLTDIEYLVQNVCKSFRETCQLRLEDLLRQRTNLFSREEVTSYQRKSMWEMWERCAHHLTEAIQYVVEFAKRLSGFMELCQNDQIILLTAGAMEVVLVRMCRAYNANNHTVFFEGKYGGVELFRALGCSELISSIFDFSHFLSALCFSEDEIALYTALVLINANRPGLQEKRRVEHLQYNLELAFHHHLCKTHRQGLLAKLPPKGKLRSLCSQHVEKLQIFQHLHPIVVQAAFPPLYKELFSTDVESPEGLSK
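Using a luciferase readout, inhibitors were identified by reduced reporter activity in Drosophila cells coexpressing a copper-inducible Gal4–ROR gamma fusion and UAS-driven Photinus luciferase, incubated 20 hr after 700 uM copper sulfate.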
DT40 TDP1 no CPT = qHTS for Inhibitors of human tyrosyl-DNA phosphodiesterase 1 (TDP1): qHTS in cells in absence of CPT. DT40 Tdp1-/- hTDP1 cells, no CPT, ATP luminescence, 48 h. Potency, µM (series often up to 46.2 µM), actives largely listed as inhibitors. 420,000 compounds, 15% hits. AID 686978, 2013; also: nearly all actives have a fitted effect of over 55% in size
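A cellular qHTS used chicken DT40 cells lacking endogenous Tdp1 but carrying stably transfected human TDP1. Compounds were applied without camptothecin, and cell growth kinetics were judged by ATP-dependent luminescence after ≥48 hr.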
Hits are given with their value; 0 = inactive; ? = inconclusive; - = not tested or not shown. Hits are enriched below; roughly 18% of the tested compounds scored in any of these assays. Unless noted, calls follow the shape of the dose curve; as a rule, active = well fitted curve in the direction sought with a large enough effect; inconclusive = small, poorly fitted or top-dose-only effect, or another doubt; inactive = no such curve, though single readings can be large; an effect the other way counts as inactive or inconclusive.

SMILES	VP16 counter	IL-1B inflam inh	LDHA block	TDP1 cell CPT	RORg inh	DT40 TDP1 no CPT
FC(F)(F)c1cccc(CSc2nnc(SCc3ccc(Cl)cc3)s2)c1	-	-	0	-	-	-
Cc1ccnc(NC(=S)NC(=O)c2ccco2)c1	?	0	0	0	4.5µM	0
O=C(NCC1CC1)C1Cc2c(-c3cccc(F)c3)ccnc2O1 (stereo unspecified)	-	0	0	0	-	?
FC(F)(F)c1cccc(N/N=C/c2ccc(Cl)cc2Cl)c1	-	-	0	-	-	-
Cc1ccc2[nH]c(C(=O)N3CCN(c4ccccc4)CC3)cc2c1	-	-	0	-	-	-
COc1cccc(NC(=O)CSc2nc3c(oc4ccccc43)c(=O)[nH]2)c1	0	0	0	0	0	23µM
O=C(Nc1ccc(Br)cn1)Nc1ccc(F)cc1F	-	-	0	-	-	-
Nc1c(C(=O)Nc2ccc3c(c2)OCCO3)nnn1Cc1cccc(Br)c1	-	-51.3	0	?	-	23.1µM
O=C(CCc1ncc(-c2c(F)cccc2F)o1)N1CCN(S(=O)(=O)c2cc(F)ccc2F)CC1	-	-	0	-	-	-
COc1ccc(NC(=O)c2ccc(C(=O)Nc3ccc(OC)cc3OC)cc2)c(OC)c1	0	0	0	0	0	0
CCOC(=O)c1ccc(NC(=O)C2C3CCCCC32)cc1 (stereo unspecified)	0	-63.8	0	0	?	?
O=C(/C=C/c1ccccc1)NCCSCc1ccccc1	13µM	0	0	?	?	?
O=C(O)c1cnc[nH]1	-	-	0	-	-	-
COc1ccc(/C=N/NC(=S)Nc2cc(C(F)(F)F)ccc2Cl)cc1	4µM	0	0	?	0.35µM	?
O=C(Nc1c(NCc2ccccc2)c2ccccc2oc1=O)c1ccccc1Br	-	-	0	-	-	-
CCCc1nc2ccc(C)cn2c1Cc1ccccc1OC	-	0	0	21µM	-	21µM
CC1(CCc2ccccc2)NC(=O)N(CC(=O)O)C1=O (stereo unspecified)	0	0	0	?	0	?
O=C(CSCc1ccccc1)c1ccc[nH]1	-	-	0	-	-	-
Cc1ccc2[nH]cc(CCNC(=O)Cc3ccc(F)cc3)c2c1	-	-	0	-	-	-
CC(C)c1ccc(NC(=O)C2CC(=O)NC(N3CCN(c4ccc(F)cc4)CC3)=N2)cc1 (stereo unspecified)	-	-	0	-	-	-
CC(NC(=O)/C(C#N)=C\c1ccccc1OC(F)F)c1ccccc1 (stereo unspecified)	-	-	0	-	-	-
c1ccc2[nH]c(CCCCCc3nc4ccccc4[nH]3)nc2c1	-	0	0	?	-	?
Cc1nc(NCc2ccccc2)c2nc(-c3ccccc3)n(CC(C)(C)CN(C)C)c2n1	0	-	-	-	14µM	-
O=C(Nc1ccc2[nH]c(=O)[nH]c2c1)c1nn(-c2ccc(F)c(F)c2)c2c1CCC2	-	-	0	-	-	-
CN(C)c1ccc(-c2nc(-c3ccccn3)no2)cc1[N+](=O)[O-]	-	-	0	0	-	18µM
SMILES	VP16 counter	IL-1B inflam inh	LDHA block	TDP1 cell CPT	RORg inh	DT40 TDP1 no CPT
CNCCCNCc1ccc(C)s1	-	-	0	-	-	-
Cc1ccc(Cl)cc1N1CCN(c2ncnc3onc(C)c23)CC1	-	-	0	6.5µM	-	5.8µM
O=C(Nc1cccc(-c2nc3ccccc3[nH]2)c1)c1cccc(NC(=O)c2ccco2)c1	?	-94.5	0	16.4µM	?	18.4µM
Cc1nc2ccccc2c(=O)n1/N=C/c1cn(-c2ccccc2)nc1-c1cccs1	0	0	0	?	?	20.6µM
Cc1c(F)cc(C(N)=O)cc1NS(=O)(=O)c1ccc2ccccc2c1	-	-	0	-	-	-
COc1ccc(S(=O)(=O)Oc2ccc3cccc(N)c3c2)cc1	-	0	0	?	-	?
COc1ccc(-c2nc(-c3ccncc3)no2)c(OC)c1	?	0	0	0	7.9µM	?
O=C(OCC(=O)N(CCc1ccccc1)Cc1ccccc1)c1ccccc1NCCO	0	0	0	?	0	?
CCCCNC(=S)NNC(=O)c1sccc1C	0	0	0	0	1.4µM	0
Cc1oc2cc(OCC(=O)NC3(C)CCS(=O)(=O)C3)ccc2c(=O)c1Oc1ccccc1 (stereo unspecified)	-	-	0	-	-	-
O=C(Nc1ccc(SC2CCCC2)cc1)C1CC1	-	-	0	-	-	-
COC(=O)C[C@H]1C[C@H]2c3cc(NC(=O)Nc4ccc(C(F)(F)F)cc4)ccc3O[C@H]2[C@@H](CO)O1	-	0	0	?	-	26µM
O=C1/C(=C\c2ccncc2)CCc2ccccc21	-	-98	0	13µM	-	15µM
COc1ccc(OCCOC(=O)c2cc(S(=O)(=O)N3CCOCC3)c(Cl)cc2Cl)cc1	-	-93.7	0	?	-	?
CCOc1ccc(C(O)(CCC(C)C)C(CN2CCOCC2)c2ccccc2)cc1 (stereo unspecified)	0	-60	0	?	0	21µM

Source: PubChem BioAssay
